# Experimental data taken from the supplement of paper PMC4466140.
# What was measured:
# Assay in all cases: SPOT peptide array binding signal intensity (averaged, normalized) (arbitrary units (background-subtracted, floor 0; scale differs between SH3 domains)); higher = stronger binding of the SH3 domain to the peptide
# SpBzz1-D2 = biological target: SpBzz1-D2
# Protocol: (§1)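 GST-tagged SH3 domains from S. cerevisiae (Sc), A. gossypii (Ag), C. albicans (Ca) and S. pombe (Sp) were incubated at 10 ug/ml overnight at 4 C on cellulose SPOT membranes carrying 292 synthetic 15-mer peptides mined from the S. cerevisiae proteome (cysteines replaced by serines). Binding was detected with anti-GST antibody, HRP secondary and chemiluminescence, quantified with Genespotter, and reported as normalized spot intensities averaged over biological replicates.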
# SpCyk3 = biological target: SpCyk3
# Protocol: as §1
# SpHof1 = biological target: SpHof1
# Protocol: as §1
# SpHof1-2 = biological target: SpHof1-2
# Protocol: as §1
# SpHof1-3 = biological target: SpHof1-3
# Protocol: as §1
# SpHse1 = biological target: SpHse1
# Protocol: as §1
# SpLsb1 = biological target: SpLsb1
# Protocol: as §1
# SpLsb4 = biological target: SpLsb4
# Protocol: as §1
# SpMyo1 = biological target: SpMyo1
# Protocol: as §1
# SpNbp2 = biological target: SpNbp2
# Protocol: as §1
# SpPex13 = biological target: SpPex13
# Protocol: as §1
# SpRvs167 = biological target: SpRvs167
# Protocol: as §1
# SpSla1-D1-D2 = biological target: SpSla1-D1-D2
# Protocol: as §1
# SpSla1-D3 = biological target: SpSla1-D3
# Protocol: as §1
# AgAbp1 = biological target: AgAbp1
# Protocol: as §1
# AgBbc1 = biological target: AgBbc1
# Protocol: as §1
# AgBem1-D1 = biological target: AgBem1-D1
# Protocol: as §1
# AgBzz1-D1 = biological target: AgBzz1-D1
# Protocol: as §1
# AgBzz1-D2 = biological target: AgBzz1-D2
# Protocol: as §1
# AgCyk3 = biological target: AgCyk3
# Protocol: as §1
# AgFus1 = biological target: AgFus1
# Protocol: as §1
# AgHof1 = biological target: AgHof1
# Protocol: as §1
# AgHse1 = biological target: AgHse1
# Protocol: as §1
# AgLsb1 = biological target: AgLsb1
# Protocol: as §1
# AgLsb4 = biological target: AgLsb4
# Protocol: as §1
# AgMyo5 = biological target: AgMyo5
# Protocol: as §1
# AgNbp2 = biological target: AgNbp2
# Protocol: as §1
# AgRvs167 = biological target: AgRvs167
# Protocol: as §1
# AgSho1 = biological target: AgSho1
# Protocol: as §1
# AgSla1-D1-D2 = biological target: AgSla1-D1-D2
# Protocol: as §1
# AgSla1-D3 = biological target: AgSla1-D3
# Protocol: as §1
# CaAbp1-D1 = biological target: CaAbp1-D1
# Protocol: as §1
# CaAbp1-D2 = biological target: CaAbp1-D2
# Protocol: as §1
# CaBbc1 = biological target: CaBbc1
# Protocol: as §1
# CaBem1-D1 = biological target: CaBem1-D1
# Protocol: as §1
# CaBzz1-D1 = biological target: CaBzz1-D1
# Protocol: as §1
# CaBzz1-D2 = biological target: CaBzz1-D2
# Protocol: as §1
# CaCyk3 = biological target: CaCyk3
# Protocol: as §1
# CaFus1 = biological target: CaFus1
# Protocol: as §1
# CaHof1 = biological target: CaHof1
# Protocol: as §1
# CaHse1 = biological target: CaHse1
# Protocol: as §1
# CaLsb1 = biological target: CaLsb1
# Protocol: as §1
# CaLsb4 = biological target: CaLsb4
# Protocol: as §1
# CaMyo5 = biological target: CaMyo5
# Protocol: as §1
# CaNbp2 = biological target: CaNbp2
# Protocol: as §1
# CaRvs167 = biological target: CaRvs167
# Protocol: as §1
# CaRvs167-3 = biological target: CaRvs167-3
# Protocol: as §1
# CaSho1 = biological target: CaSho1
# Protocol: as §1
# CaSla1-D1-D2 = biological target: CaSla1-D1-D2
# Protocol: as §1
# CaSla1-D3 = biological target: CaSla1-D3
# Protocol: as §1
# ScAbp1 = biological target: ScAbp1
# Protocol: as §1
# ScBbc1 = biological target: ScBbc1
# Protocol: as §1
# ScBem1-D1 = biological target: ScBem1-D1
# Protocol: as §1
# ScBzz1-D1 = biological target: ScBzz1-D1
# Protocol: as §1
# ScBzz1-D2 = biological target: ScBzz1-D2
# Protocol: as §1
# ScCyk3 = biological target: ScCyk3
# Protocol: as §1
# ScFus1 = biological target: ScFus1
# Protocol: as §1
# ScHof1 = biological target: ScHof1
# Protocol: as §1
# ScHse1 = biological target: ScHse1
# Protocol: as §1
# ScLsb1 = biological target: ScLsb1
# Protocol: as §1
# ScLsb2 = biological target: ScLsb2
# Protocol: as §1
# ScLsb3 = biological target: ScLsb3
# Protocol: as §1
# ScLsb4 = biological target: ScLsb4
# Protocol: as §1
# ScMyo3 = biological target: ScMyo3
# Protocol: as §1
# ScMyo5 = biological target: ScMyo5
# Protocol: as §1
# ScNbp2 = biological target: ScNbp2
# Protocol: as §1
# ScPex13 = biological target: ScPex13
# Protocol: as §1
# ScRvs167 = biological target: ScRvs167
# Protocol: as §1
# ScSho1 = biological target: ScSho1
# Protocol: as §1
# ScSla1-D1-D2 = biological target: ScSla1-D1-D2
# Protocol: as §1
# ScSla1-D3 = biological target: ScSla1-D3
# Protocol: as §1
# SpAbp1-D1 = biological target: SpAbp1-D1
# Protocol: as §1
# SpBbc1 = biological target: SpBbc1
# Protocol: as §1
# SpBzz1-D1 = biological target: SpBzz1-D1
# Protocol: as §1
binder,measurement,setting,value
LYKRKPILLPDPKPL,SPOT peptide array binding signal intensity,SpBzz1-D2,0.5
same,SPOT peptide array binding signal intensity,SpCyk3,≤ 0
same,SPOT peptide array binding signal intensity,SpHof1,6.25
same,SPOT peptide array binding signal intensity,SpHof1-2,7.5
same,SPOT peptide array binding signal intensity,SpHof1-3,83
same,SPOT peptide array binding signal intensity,SpHse1,4
same,SPOT peptide array binding signal intensity,SpLsb1,19.8
same,SPOT peptide array binding signal intensity,SpLsb4,≤ 0
same,SPOT peptide array binding signal intensity,SpMyo1,≤ 0
same,SPOT peptide array binding signal intensity,SpNbp2,5.5
same,SPOT peptide array binding signal intensity,SpPex13,≤ 0
same,SPOT peptide array binding signal intensity,SpRvs167,12.3
same,SPOT peptide array binding signal intensity,SpSla1-D1-D2,≤ 0
same,SPOT peptide array binding signal intensity,SpSla1-D3,≤ 0
VRTRRRPPPPPIPST,SPOT peptide array binding signal intensity,AgAbp1,28.5
same,SPOT peptide array binding signal intensity,AgBbc1,892
same,SPOT peptide array binding signal intensity,AgBem1-D1,472
same,SPOT peptide array binding signal intensity,AgBzz1-D1,3600
same,SPOT peptide array binding signal intensity,AgBzz1-D2,940
same,SPOT peptide array binding signal intensity,AgCyk3,2
same,SPOT peptide array binding signal intensity,AgFus1,30
same,SPOT peptide array binding signal intensity,AgHof1,258
same,SPOT peptide array binding signal intensity,AgHse1,29
same,SPOT peptide array binding signal intensity,AgLsb1,91.8
same,SPOT peptide array binding signal intensity,AgLsb4,44.5
same,SPOT peptide array binding signal intensity,AgMyo5,274
same,SPOT peptide array binding signal intensity,AgNbp2,840
same,SPOT peptide array binding signal intensity,AgRvs167,5.5
same,SPOT peptide array binding signal intensity,AgSho1,≤ 0
same,SPOT peptide array binding signal intensity,AgSla1-D1-D2,20
same,SPOT peptide array binding signal intensity,AgSla1-D3,346
same,SPOT peptide array binding signal intensity,CaAbp1-D1,61
same,SPOT peptide array binding signal intensity,CaAbp1-D2,55
same,SPOT peptide array binding signal intensity,CaBbc1,1060
same,SPOT peptide array binding signal intensity,CaBem1-D1,165
same,SPOT peptide array binding signal intensity,CaBzz1-D1,6060
same,SPOT peptide array binding signal intensity,CaBzz1-D2,3990
same,SPOT peptide array binding signal intensity,CaCyk3,108
same,SPOT peptide array binding signal intensity,CaFus1,7.5
same,SPOT peptide array binding signal intensity,CaHof1,≤ 0
same,SPOT peptide array binding signal intensity,CaHse1,13.8
same,SPOT peptide array binding signal intensity,CaLsb1,≤ 0
same,SPOT peptide array binding signal intensity,CaLsb4,176
same,SPOT peptide array binding signal intensity,CaMyo5,13
QNTPPLPPKPKSPHL,SPOT peptide array binding signal intensity,AgAbp1,29
same,SPOT peptide array binding signal intensity,AgBbc1,4.75
same,SPOT peptide array binding signal intensity,AgBem1-D1,≤ 0
same,SPOT peptide array binding signal intensity,AgBzz1-D1,30
same,SPOT peptide array binding signal intensity,AgBzz1-D2,38
same,SPOT peptide array binding signal intensity,AgCyk3,≤ 0
same,SPOT peptide array binding signal intensity,AgFus1,17.5
same,SPOT peptide array binding signal intensity,AgHof1,777
same,SPOT peptide array binding signal intensity,AgHse1,39.5
same,SPOT peptide array binding signal intensity,AgLsb1,1
same,SPOT peptide array binding signal intensity,AgLsb4,60.5
same,SPOT peptide array binding signal intensity,AgMyo5,≤ 0
same,SPOT peptide array binding signal intensity,AgNbp2,6.5
same,SPOT peptide array binding signal intensity,AgRvs167,1
same,SPOT peptide array binding signal intensity,AgSho1,54
same,SPOT peptide array binding signal intensity,AgSla1-D1-D2,2
same,SPOT peptide array binding signal intensity,AgSla1-D3,1.5
same,SPOT peptide array binding signal intensity,CaAbp1-D1,55
same,SPOT peptide array binding signal intensity,CaAbp1-D2,226
same,SPOT peptide array binding signal intensity,CaBbc1,41.5
same,SPOT peptide array binding signal intensity,CaBem1-D1,≤ 0
same,SPOT peptide array binding signal intensity,CaBzz1-D1,46.5
same,SPOT peptide array binding signal intensity,CaBzz1-D2,48.2
same,SPOT peptide array binding signal intensity,CaCyk3,1
same,SPOT peptide array binding signal intensity,CaFus1,≤ 0
same,SPOT peptide array binding signal intensity,CaHof1,3
same,SPOT peptide array binding signal intensity,CaHse1,1110
same,SPOT peptide array binding signal intensity,CaLsb1,0.5
same,SPOT peptide array binding signal intensity,CaLsb4,521
same,SPOT peptide array binding signal intensity,CaMyo5,4
same,SPOT peptide array binding signal intensity,CaNbp2,≤ 0
same,SPOT peptide array binding signal intensity,CaRvs167,5.67
same,SPOT peptide array binding signal intensity,CaRvs167-3,6
same,SPOT peptide array binding signal intensity,CaSho1,81
same,SPOT peptide array binding signal intensity,CaSla1-D1-D2,≤ 0
same,SPOT peptide array binding signal intensity,CaSla1-D3,3.5
same,SPOT peptide array binding signal intensity,ScAbp1,≤ 0
same,SPOT peptide array binding signal intensity,ScBbc1,≤ 0
same,SPOT peptide array binding signal intensity,ScBem1-D1,≤ 0
same,SPOT peptide array binding signal intensity,ScBzz1-D1,≤ 0
same,SPOT peptide array binding signal intensity,ScBzz1-D2,4
same,SPOT peptide array binding signal intensity,ScCyk3,1
same,SPOT peptide array binding signal intensity,ScFus1,21
same,SPOT peptide array binding signal intensity,ScHof1,196
same,SPOT peptide array binding signal intensity,ScHse1,≤ 0
same,SPOT peptide array binding signal intensity,ScLsb1,1
same,SPOT peptide array binding signal intensity,ScLsb2,1
same,SPOT peptide array binding signal intensity,ScLsb3,4390
same,SPOT peptide array binding signal intensity,ScLsb4,52
same,SPOT peptide array binding signal intensity,ScMyo3,2
same,SPOT peptide array binding signal intensity,ScMyo5,≤ 0
same,SPOT peptide array binding signal intensity,ScNbp2,7.5
same,SPOT peptide array binding signal intensity,ScPex13,1360
same,SPOT peptide array binding signal intensity,ScRvs167,57.2
same,SPOT peptide array binding signal intensity,ScSho1,268
same,SPOT peptide array binding signal intensity,ScSla1-D1-D2,≤ 0
same,SPOT peptide array binding signal intensity,ScSla1-D3,4.5
same,SPOT peptide array binding signal intensity,SpAbp1-D1,≤ 0
same,SPOT peptide array binding signal intensity,SpBbc1,≤ 0
same,SPOT peptide array binding signal intensity,SpBzz1-D1,302
same,SPOT peptide array binding signal intensity,SpBzz1-D2,2.5
same,SPOT peptide array binding signal intensity,SpCyk3,≤ 0
same,SPOT peptide array binding signal intensity,SpHof1,≤ 0
same,SPOT peptide array binding signal intensity,SpHof1-2,11.2
same,SPOT peptide array binding signal intensity,SpHof1-3,28.8
same,SPOT peptide array binding signal intensity,SpHse1,16
same,SPOT peptide array binding signal intensity,SpLsb1,956
same,SPOT peptide array binding signal intensity,SpLsb4,1280
same,SPOT peptide array binding signal intensity,SpMyo1,19.5
same,SPOT peptide array binding signal intensity,SpNbp2,42
same,SPOT peptide array binding signal intensity,SpPex13,0.5
same,SPOT peptide array binding signal intensity,SpRvs167,1090
same,SPOT peptide array binding signal intensity,SpSla1-D1-D2,≤ 0
same,SPOT peptide array binding signal intensity,SpSla1-D3,3
